HCV inhibitor: qHTS Assay for Inhibitors of Hepatitis C Virus (HCV); Potency, µM (titrated, usually from 41.8 µM), for inactives: at the top dose activity change, negative = inhibition, actives largely listed as inhibitors; AID 651820, 2012; hit rate 3.4% among 340,000; Huh7.5.1 HCVcc-Cre infection, luciferase reporter, 44 h; further: potency means the concentration at half of the fitted maximal effect; on the % scale 0 is the no-effect control and ±100 the full control effect
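Luciferase read-out (15 sec integration) after a 15 min room-temperature substrate step quantifies HCVcc-Cre infection. Cells, 1,000 per well, had compound added 4 h post-plating, then virus at ~0.5 moi, and were cultured 44 h.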
Pf growth 96h: Primary qHTS for delayed death inhibitors of the malarial parasite plastid, 96 hour incubation; AID 504834, 2011; Potency, µM (top dose mostly 28.7 µM), for the others: at the highest dose activity change, negative = inhibition, hits mostly inhibitors; P. falciparum luciferase reporter growth, 96 h; hit rate 6.9% among 320,000; further: potency means the concentration at half of the fitted maximal effect; on the % scale 0 is the no-effect control and ±100 the full control effect
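96 h incubation, 37 C, 5% CO2, of luciferase-reporter P. falciparum-infected RBCs (2% hematocrit, 0.05% parasitemia final) with test compounds; endpoint luminescence.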
Shiga toxin inh: A qHTS for Small Molecule Inhibitors of Shiga Toxin; Vero cells, Shiga toxin protein synthesis inhibition reporter; inhibition, % at 38.7 µM; hit rate 9.2% among 290,000; in the data active means inhibition mostly above about 28%, no sharp cut-off; inactive means mostly below about 43%; further: 0% is about no effect
Cycloheximide cs: Cycloheximide Counterscreen for Small Molecule Inhibitors of Shiga Toxin; cell reporter, cycloheximide protein synthesis inhibition counterscreen; max response, %; hit rate 12% among 300,000; in the data active means max response mostly above about 13%, no sharp cut-off; inactive means mostly below about 14%; further: read at 38.3 µM for the half of the compounds with a filed dose; 0% is about no effect
HCMV antiviral: qHTS Assay for inhibitors of the human cytomegalovirus (HCMV). hit rate 4.5% among 410,000. HFF cells, HCMV-luciferase reporter, 72 h; stronger effect = lower value. activity change, negative = inhibition, % at 57.5 µM. AID 1259415, 2018; in the data active means activity change below about -60%; inconclusive means no clear call, values can overlap the other calls; inactive means above about -39%; further: on the % scale 0 is the no-effect control and ±100 the full control effect
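HFF cells seeded 16 h at 37C, treated with compounds, infected with luciferase-reporter HCMV at MOI 1 PFU/cell; luciferase read at 72 h post infection, normalized to buffer-only and Salinomycin controls.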
Pf growth 48h: Primary qHTS for delayed death inhibitors of the malarial parasite plastid, 48 hour incubation | P. falciparum luciferase growth in erythrocytes, 48 h | Potency, µM (titrated, usually from 28.7 µM), without a hit: at the highest dose activity change, negative = inhibition, hits mostly inhibitors | hit rate 5.9% among 310,000 | AID 504832, 2011; further: potency means the concentration at half of the fitted maximal effect; on the % scale 0 is the no-effect control and ±100 the full control effect
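Luciferase-expressing parasites in RBCs, 2% Hct / 0.1% parasitemia final; RPMI 1640 + 0.5% Albumax; 37 C, 5% CO2, one generation; luminescence read-out, lower signal = inhibition.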
* hit, by the source's call; i = inactive; ? = inconclusive; . = no result shown; + = active, no number; [ ] = another dose, or the depositor's remark. This is a sample that favours compounds with a hit; in the whole collection about 21% have one here. Unless noted, the call rests on the fitted dose curve; in most records, active means well fitted inhibition curve with a large enough effect; inconclusive means small, poorly fitted or top-dose-only effect, or another doubt; inactive means no such curve, though single readings can be large or run the other way.

SMILES	HCV inhibitor	Pf growth 96h	Shiga toxin inh	Cycloheximide cs	HCMV antiviral	Pf growth 48h
COc1cc2c(cc1OC)[C@@H]1Cc3cc4c(cc3[C@H](C2)N1C)OCO4	12.5%[8.37 µM]	?	-19.9	-5.5	65.3	-8.9%
CCOc1ccc(N2CC(C(=O)NCCc3c[nH]c4ccc(C)cc34)CC2=O)cc1 (stereo unspecified)	-22.8%	26.1%	-5.1	-5.6	-3.6	-16.9%
CC(C)(C)c1cc(C(=O)NCc2cc(F)cc3c2OCOC3)n(Cc2ccccc2)n1	?	?	83.2*	52.9*	24.2	?
O=S(=O)(c1ccc2c(c1)C(O)c1ccccc1CC2)C(F)(F)F (stereo unspecified)	.	3.29µM*	.	.	-5.6	7.38µM*
COc1cccc(-c2cn3nc(C)c(C)nc3n2)c1	-12.9%	166.9%[5.75 µM]	167.2*	41.3*	105.9	-21.0%
CCCc1cc(=O)[nH]c(SCC(=O)N2CCN(S(=O)(=O)c3ccc(C)cc3)C2)n1	8.6%	13.1µM*	-13.2	-7.5	26.5	.
O=C(NCCc1ccccc1)c1cccc(S(=O)(=O)N2CCCCC2)c1	-18.3%	-12.6%	39.8*	28.4*	-33.4	-7.6%
CC(=O)c1ccc(C(=O)NC2CC(C)(C)Cc3c2cnn3-c2ccccc2)cc1 (stereo unspecified)	12.4%	?	16.7	19.3*	18.8	-18.2%
CC(=O)c1ccc2noc(-c3ccccc3)c2c1	?	262.5%	32.8	13.5	-27.3	-22.5%
CCOc1ccc(Nc2ncnc3c2nc2n3CCCC2)cc1	.	.	.	.	-0.7	.
COc1ccc(CNC(=O)CN2C(=O)CCCc3ccccc32)cc1	.	.	.	.	0.0	.
O=C(Nc1ccc(S(=O)(=O)NC2CCCCC2)cc1)c1ccco1	-9.8%	?	-6.0	0.6	-26.2	?
CCOC(=O)C(=Cc1ccc(OCc2ccc([N+](=O)[O-])cc2)c(OC)c1)C(=O)OCC	?	?	27.5	43.3*	42.2	?
CCSC1=N/C(=C\c2ccc(OC)cc2)C(=O)N1	?	-6.8%	45.6*	27.7*	47.7	52.4%
Cc1nnc(NC(=O)c2cc(S(=O)(=O)N3CCCCC3)ccc2Cl)s1	11.2µM*	?	-27.2	-2.1	-0.2	-17.1%
COC(=O)[C@H](CCSC)NC(=O)Nc1ccc(S(N)(=O)=O)cc1	19.2%	62.9%	3.6	-2.0	-15.1	?
CC1CCN(c2nc3c(S(=O)(=O)c4ccc(Cl)cc4)nnn3c3ccsc23)CC1	.	.	.	.	54.0	.
CCN(CC)C(=O)Cn1c(=O)n(-c2ccc(Cl)cc2)c(=O)c2c3c(sc21)CCCCC3	.	.	.	.	-5.1	.
Cn1c(=O)c2c(nc(CN3CCc4ccccc4C3)n2Cc2ccccc2F)n(C)c1=O	?	?	-8.2	-1.0	?	4.65µM*
COc1ccc(CN(C2CCCC2)S(=O)(=O)c2ccc(-n3cnnn3)c(OC)c2)cc1OC	-19.0%	?	-3.9	-1.6	32.8	14.7µM*
C=CCOn1c(C)c(C(C)=O)c2c3nonc3ccc21	?	-29.9%	-5.9	-2.9	-80.6*	13.3%
Cc1cc(SCc2cccc(C(F)(F)F)c2)nc(=O)[nH]1	11.8%	1.1%	1.5	11.4	.	14.5%
C[C@@H]1COC(=O)[C@@H](Cc2ccc(F)cc2)C/C=C\C[C@@H](CC(=O)NCCO)C(=O)N1	10.8%	.	.	.	3.8	.
NC1=NC[C@H](c2ccccc2)N1CCCCC1CCCCC1	-7.6%	?	-3.2	-6.3	-11.8	?
COc1cc(Nc2c3c(nc4ccccc24)CCCC3)cc(OC)c1OC	-21.3%	-0.5%	-4.2	-3.0	-35.7	?
SMILES	HCV inhibitor	Pf growth 96h	Shiga toxin inh	Cycloheximide cs	HCMV antiviral	Pf growth 48h
Cc1ccc(-c2c3c(=O)n(C)c(=O)n(C)c3c3n2-c2ccccc2NC3c2ccc(C)cc2O)cc1 (stereo unspecified)	.	.	.	.	-96.1*	.
CCOC(=O)CNC(=O)c1cnn2cccnc12	12.5%	?	50.8	41.7*	4.2	25.5%
O=C1/C(=C\c2ccc(Cl)c(Cl)c2)CN(C(=O)CCN2CCOCC2)C/C1=C/c1ccc(Cl)c(Cl)c1	?	.	.	.	-102.1*	.
CCCOc1cccc(-c2nnc(NC(=O)c3ccco3)s2)c1	-7.5%	?	17.5	14.8	-11.4	-0.3%
COc1ccc(C(=O)Nc2cc3c4c(c2)CC(=O)N4CCC3)cc1	2.24µM*	-4.3%	.	.	-10.4	-7.0%
COc1ccccc1N1CCN(C(=O)c2cc3sccc3n2C)CC1	?	?	2.6	9.8	-76.3*	-11.5%
Cc1cc(=O)[nH]c(SCC(=O)N2CCN(c3ccccc3)CC2)n1	.	.	.	.	3.4	.
CCCCNC(=O)C1(C)CCC(=O)N1CCc1c[nH]c2ccccc12 (stereo unspecified)	.	.	.	.	-5.2	.
CC1(C)CC(=O)C=C(c2cccnc2)C1	0.8%	.	.	.	69.0	.
Cc1ccc(-c2ccc(/C=N/NC(N)=S)o2)cc1	11.2µM*	?	58.1*	28.1*	99.1	?
Cc1cc(C(=O)NC2=NCCS2)cs1	20.3%	14.5%	66.2*	40.6*	141.4	i
O=S(=O)(c1ccc2[nH]c3c(c2c1)CCCC3)N1CCN(c2cccc(C(F)(F)F)c2)CC1	.	.	.	.	-12.7	.
CCNC(=S)N/N=C/c1ccc(C#N)cc1	?	5.8%	5.0	2.7	-61.7*	-3.0%
CC(=O)c1cccc(NC(=O)c2cc3ccccn3n2)c1	-8.4%	?	34.2	30.2*	109.8	.
CCC(CC)C(=O)NCc1ccc2c(c1)cc(C)n2C	-7.1%	87.8%	-9.3	-0.8	-8.0	-12.2%
COCCCNCCOCCOc1ccc(C)cc1Br	?	?	-7.9	-2.3	6.8	-8.7%
COc1ccc(C(=O)CC(=O)C(=O)Nc2ccccc2OC)cc1	4.4%	40.3%	27.1	7.5	-12.9	.
Cc1nc(C(=O)N2CCc3c([nH]c4ccccc34)C2c2cc(F)ccc2F)cs1 (stereo unspecified)	14.9%	28.2%	39.9*	24.1*	93.7	10.4µM*
CCN1CCN(c2ccc(N=Cc3ccccc3O)cc2)CC1	17.6%	8.4%	29.5	7.8	41.3	-5.1%
COc1ccc(C(Nc2cc(C)ccn2)c2ccc3ccc(C)nc3c2O)cc1 (stereo unspecified)	?	-11.2%	13.0	-1.0	-15.8	?
COc1ccc(N2CC(NC(=O)C(c3ccccc3)c3ccccc3)CC2=O)cc1OC (stereo unspecified)	.	.	.	.	18.8	.
